PubChem BioAssay (NCI)
Compounds without any hit were thinned out: in the full panel of roughly 83,000, 20% have a hit.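 Results are percent growth after 48 hours of single-concentration exposure. 100 means growth as in untreated cells, lower positive values show inhibition; negative values down to -100 show cell death.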 Activity calls are given as the source filed them.

Tested on: SK-OV-3 ovarian
Assay: NCI-60 one-dose screen, 48 h (100 = growth as untreated, 0 = no growth, -100 = all killed)
Details: 10 µM
Experimental: Growth inhibition of the SK-OV-3 human tumor cell line is measured as a screen for anti-cancer activity. Cells are grown in 96 well plates and exposed to the test compound for 48 hours. Compounds are tested at a single concentration, which is 10^-5 M for most compounds. The reported endpoint is percent growth (GI% or GIPRCNT), where numbers from 0 - 100% represent growth inhibition, and numbers from -100% - 0 represent cell death. For example, a value of 40 represents 60% growth inhibition. A value of 0 means no net growth occurred over the course of the experiment. A value of -40 indicates 40% of cells at the beginning of the experiment died by the end of the experiment. A value of -100 means all cells are dead at the end of the experiment.
NCI-60 Human Tumor Cell Lines Screen was performed using the standard one-dose NCI protocol, which is described in more detail at https://dtp.cancer.gov/discovery_development/nci-60/default.htm.
Compounds with GIPRCNT values below 10 were considered active. Activity score was based on GIPRCNT using the following formula: […]
Score is 0 for GIPRCNT values of 100 or above, 50 for GIPRCNT values of 0, and 100 for GIPRCNT values of -100.

Question: How did the growth turn out when `CC(C)(C)c1cc(/C=C2\S/C(=N/c3ncn[nH]3)NC2=O)cc(C(C)(C)C)c1O` was run?
Answer: The growth was 4.14% (active).

Question: `COc1cc(Nc2nc(O)c(/C=C3\C=Nc4ccccc43)s2)cc(OC)c1OC` was tested. Which growth did it give?
Answer: The growth was -59.3% (active).

Question: Which growth does the source give for `COc1cc(C2CC(c3ccccc3)=Nc3c(N)nc(N)nc3N2)ccc1Oc1nc(NCCO)nc(N2CCOCC2)n1` (stereo not given) here?
Answer: The growth was 115% (inactive).

Question: For `C#C[C@]1(O)CC[C@H]2[C@@H]3CC=C4c5sc(Nc6cc(C)cc(C)n6)nc5CC[C@]4(C)[C@H]3CC[C@@]21C`, which growth is on record?
Answer: The growth was -62.4% (active).

Question: For `Cc1ccc2c(c1)C(=O)/C(=C/c1c[nH]c3ccccc13)S2`, which growth is on record?
Answer: Its growth is 84.4% (inactive).

Question: `COc1cccc(O)c1/C=C1\SCc2cc3c(OC)cccc3[o+]c21` was tested. Which growth did it give?
Answer: Its growth is 118% (inactive).

Question: How did the growth turn out when `Cc1ccc(COc2ccc(NC(=O)Nc3ccc(Cl)c(C(F)(F)F)c3)cc2)cc1` was run?
Answer: The growth was 97.1% (inactive).

Question: How did the growth turn out when `COc1ccccc1-n1cc(C#N)c(N)c1C(=O)c1ccc(Cl)cc1Cl` was run?
Answer: The growth was 14.9% (inactive).

Question: Which growth does the source give for `COc1cc(C2CC(c3ccc(Oc4ccc(Cl)cc4)cc3)=NN2c2nc(-c3ccc(Cl)cc3)c(C#N)c(N3CCOCC3)n2)cc(OC)c1OC` (stereo not given) here?
Answer: Its growth is 102% (inactive).

Question: `O=C(Nc1ccc(OCC(=O)c2ccc(Cl)cc2)cc1)Nc1ccc(Cl)c(C(F)(F)F)c1` was tested. Which growth did it give?
Answer: Its growth is 33% (inactive).

Question: Which growth does the source give for `O=C(CC(=O)Nc1ccc(Oc2ncnc3scc(Nc4n[nH]c(=S)s4)c23)cc1)Nc1ccc(Cl)cc1` here?
Answer: The growth was 77.5% (inactive).

Question: How did the growth turn out when `CCn1c(SCC(=O)Nc2ccc(-c3nc4ccccc4[nH]3)cc2)nc2ccccc2c1=O` was run?
Answer: Its growth is -70.5% (active).

Question: How did the growth turn out when `COc1ccc(OC)c(-n2cc(C#N)c(N)c2C(=O)c2ccc(Cl)cc2Cl)c1` was run?
Answer: Its growth is 49.7% (inactive).

Question: With `O=C(CSc1nc2ccccc2c(=O)n1-c1ccc(Cl)cc1)Nc1ccc(-c2nc3ccccc3[nH]2)cc1` as the compound, how does the growth read?
Answer: The growth was 94.2% (inactive).

Question: For `O=C(c1ccc(F)cc1)C(c1c[nH]c2ccccc12)c1c[nH]c2ccccc12`, which growth is on record?
Answer: Its growth is 99.9% (inactive).

Question: `CCOc1ccc(/C=N/NC(=O)Cn2nc(Cc3ccc(OC)cc3)c3onc(C)c3c2=O)cc1` was tested. Which growth did it give?
Answer: The growth was -26.6% (active).

Question: With `O=C(CN1CCN(c2ncnc3c2cnn3-c2ccccc2)CC1)Nc1ccc(Cl)cc1` as the compound, how does the growth read?
Answer: The growth was 79.2% (inactive).

Question: Which growth does the source give for `Cn1cc(/C=C(/SS/C(=C/c2cn(C)c3cccc(C(=O)O)c23)C(=O)O)C(=O)O)c2c(C(=O)O)cccc21` here?
Answer: The growth was 114% (inactive).

Question: `CCOC(=O)C1=C(N)N(c2ccc(C)cc2)C2=C(C(=O)CC(C)(C)C2)C1c1ccccc1Br` (stereo not given) was tested. Which growth did it give?
Answer: The growth was 91.9% (inactive).

Question: With `Cn1cc(-c2nc(N)nnc2-c2c[nH]c3ccccc23)c2cc(Br)cnc21` as the compound, how does the growth read?
Answer: Its growth is 26.5% (inactive).

Question: How did the growth turn out when `O=C1NC(=S)S/C1=C\c1cn(-c2ccccc2)nc1-c1ccc([N+](=O)[O-])cc1` was run?
Answer: Its growth is 6% (active).

Question: `Fc1ccc(/C=C/c2nc3ccccc3n3c(-c4ccc(Cl)cc4)nnc23)cc1` was tested. Which growth did it give?
Answer: The growth was 104% (inactive).

Question: How did the growth turn out when `Cn1cc(-c2cc3nc(-c4c[nH]c5ccccc45)cc(N)n3n2)c2cc(Cl)ccc21` was run?
Answer: The growth was -94.7% (active).

Question: Which growth does the source give for `COc1cc2oc(-c3cccc(C(=O)Nc4ccc(Cl)cc4)c3)cc(=O)c2c(OCCN)c1OC` here?
Answer: Its growth is -84.6% (active).

Question: Which growth does the source give for `C#C[C@]1(O)CC[C@H]2[C@@H]3CC=C4c5sc(Nc6ccc(N(C)C)cc6)nc5CC[C@]4(C)[C@H]3CC[C@@]21C` here?
Answer: The growth was -39.5% (active).

Question: Which growth does the source give for `COc1ccc2[nH]cc(-c3nc(N)nnc3-c3cn(C)c4ncc(Br)cc34)c2c1` here?
Answer: The growth was 10.7% (inactive).

Question: Which growth does the source give for `CC1(C)CC[C@]2(C(=O)O)CC[C@]3(C)C(=CCC4[C@@]5(C)C[C@@H](O)[C@@H]6OC(c7cccc(F)c7)OC[C@@]6(C)C5CC[C@]43C)C2C1` (stereo not given in full) here?
Answer: Its growth is 82.7% (inactive).

Question: `Cn1cc(-c2nnc(N)nc2-c2c[nH]c3ccc(F)cc23)c2cc(Br)cnc21` was tested. Which growth did it give?
Answer: Its growth is 98.8% (inactive).

Question: How did the growth turn out when `COc1ccc(Cn2cc(C#N)c(N)c2C(C)=O)c(OC)c1` was run?
Answer: Its growth is 99.8% (inactive).

Question: `Cn1cc(-c2cc(N)n3nc(-c4cn(C)c5ccccc45)cc3n2)c2cc(F)ccc21` was tested. Which growth did it give?
Answer: The growth was -77.7% (active).

Question: `Cc1cc(N=C2NC(=O)S/C2=C\c2ccc(F)cc2)n[nH]1` was tested. Which growth did it give?
Answer: The growth was 44.3% (inactive).

Question: `O=C(CN1CCN(c2ncnc3c2cnn3-c2ccccc2)CC1)Nc1ccc(Br)cc1` was tested. Which growth did it give?
Answer: Its growth is 76.7% (inactive).

Question: How did the growth turn out when `COc1ccc(Cc2nn(CC(=O)N/N=C/c3ccc(Br)cc3)c(=O)c3c(C)noc23)cc1` was run?
Answer: The growth was -30% (active).

Question: With `COc1ccc(C2OC[C@@]3(C)C4CC[C@]5(C)C(CC=C6C7CC(C)(C)CC[C@]7(C(=O)O)CC[C@]65C)[C@@]4(C)C[C@@H](O)[C@@H]3O2)cc1` (stereo not given in full) as the compound, how does the growth read?
Answer: The growth was 132% (inactive).

Question: For `O=C(O)CCN1C(=O)/C(=C/C=C/c2ccc([N+](=O)[O-])o2)SC1=S`, which growth is on record?
Answer: Its growth is 63.5% (inactive).

Question: For `O=[N+]([O-])c1cccc(-c2nnc3c(/C=C/c4ccccc4O)nc4ccccc4n23)c1`, which growth is on record?
Answer: The growth was 75.7% (inactive).

Question: With `CCOC(=O)c1ccc(NC(=O)CSC(CC(=O)c2sc(Nc3ccccn3)nc2C)c2ccccc2F)cc1` (stereo not given) as the compound, how does the growth read?
Answer: The growth was 5.92% (active).

Question: With `COc1ccc(C(=O)COc2ccc(NC(=O)Nc3ccccc3)cc2)cc1` as the compound, how does the growth read?
Answer: The growth was 105% (inactive).

Question: `Cc1ccc(S(=O)(=O)N2CCN(S(=O)(=O)c3oc(-c4ccccc4)nc3C#N)CC2)cc1` was tested. Which growth did it give?
Answer: Its growth is 87.9% (inactive).

Question: Which growth does the source give for `COc1cc2oc(-c3cccc(C(=O)Nc4ccc(Cl)cc4)c3)cc(=O)c2c(OCCNC(=O)[C@@H](N)CO)c1OC` here?
Answer: The growth was 115% (inactive).
